Some of the results follow. Calls of active or inactive are those of the source. Rule as the data show it: active = inhibition above about 40%; inactive = the rest.

The source of these data is PubChem BioAssay AID1502 (Sanford-Burnham Center for Chemical Genomics, 2009).

This assay deals with Runt-related transcription factor 1 (Homo sapiens) + Core-binding factor subunit beta (Homo sapiens) (UniProt Q01196+Q13951). Description: inhibitors of RUNX1 Runt–CBFb binding, biochemical, TR-FRET (AID 1502). Particulars: TR-FRET RUNX1 Runt domain-CBFb binding; at 20 µM; stronger effect = higher value. For orientation: TR-FRET usually uses a lanthanide donor and a delayed reading to cut background.
Runt-related transcription factor 1 (Homo sapiens) + Core-binding factor subunit beta (Homo sapiens), sequence (Q01196 whole entry, looked up, the tested form may be a part): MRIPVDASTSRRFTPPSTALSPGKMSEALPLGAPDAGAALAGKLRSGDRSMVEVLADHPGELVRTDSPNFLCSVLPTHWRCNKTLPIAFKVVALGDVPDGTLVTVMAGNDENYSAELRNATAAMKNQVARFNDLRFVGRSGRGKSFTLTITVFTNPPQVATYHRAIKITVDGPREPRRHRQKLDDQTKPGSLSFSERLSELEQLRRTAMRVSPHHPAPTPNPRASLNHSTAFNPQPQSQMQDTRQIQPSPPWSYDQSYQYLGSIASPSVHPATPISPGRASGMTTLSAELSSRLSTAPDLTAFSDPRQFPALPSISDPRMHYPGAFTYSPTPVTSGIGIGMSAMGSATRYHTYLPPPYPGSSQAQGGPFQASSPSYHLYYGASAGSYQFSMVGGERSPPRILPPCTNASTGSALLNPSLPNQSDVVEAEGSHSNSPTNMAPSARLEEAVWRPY
Runt-related transcription factor 1 (Homo sapiens) + Core-binding factor subunit beta (Homo sapiens), sequence (Q13951 whole entry, looked up, the tested form may be a part): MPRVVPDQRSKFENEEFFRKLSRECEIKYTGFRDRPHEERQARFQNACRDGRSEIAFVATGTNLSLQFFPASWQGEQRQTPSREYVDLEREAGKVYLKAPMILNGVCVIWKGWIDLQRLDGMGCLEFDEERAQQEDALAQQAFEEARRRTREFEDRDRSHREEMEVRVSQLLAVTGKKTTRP
By inhibition is commonly meant the drop in the measured response relative to a control, in per cent. Turning to `Brc1ccc(CSc2ccc(-c3ccco3)nn2)cc1`, the inhibition is 73.7% (active).

For `CC(C)Oc1ccc(/C=C(\NC(=O)/C=C/c2ccco2)C(=O)NCCc2nc3ccccc3[nH]2)cc1`, the inhibition is -3.3% (inactive). The value for `Cc1cc(C)c2c3c(sc2n1)C(c1ccccc1)C(C#N)=C(N)O3` (configuration not stated) was 1.6% (inactive). The same measure for `COC(=O)Cn1c2ccc(C)cc2c2nc(C)sc21`: 24.5% (inactive). Turning to `N#CC1=C(N)Oc2cc(O)ccc2C1C1CCCCC1` (configuration not stated), the inhibition is -0.9% (inactive). The value for `Cc1ccc(-c2cn3cc([N+](=O)[O-])ccc3n2)cc1` was -11.5% (inactive); that for `CCCN1C2=C(C(=O)CCC2)C(c2ccc(O)c(Br)c2)C2=C1CCCC2=O` was 29.9% (inactive). The value for `COc1c(O)ccc2c1CN1CCc3cc4c(cc3C1C2)OCO4` (configuration not stated) was 20.3% (inactive); that for `CCN1C(=O)/C(=C2/Sc3ccccc3N2CCCS(=O)(=O)O)SC1=S` was 10.7% (inactive); that for `CCN1/C(=C/C(=S)Nc2ccccc2)Sc2ccccc21` was -2.1% (inactive). Regarding `O=C1c2ccccc2C(Nc2ccc3c(c2)OCCO3)N1Cc1ccco1` (configuration not stated), the inhibition was 2% (inactive).

As to `O=c1cc(CN2CCN(S(=O)(=O)/C=C/c3ccccc3)CC2)c2ccc(O)cc2o1`, the inhibition is 34.5% (inactive). The same measure for `COc1cccc2sc(Nc3nc(C)c(C(C)=O)s3)nc12`: 0.6% (inactive); for `O=c1[nH]c2ccccc2n2c(-c3ccccc3)nnc12`: 66.7% (active); for `CC(=O)Oc1ccc2c(C)c(CC(C)O)c(=O)oc2c1` (configuration not stated): 14% (inactive). Turning to `Cc1cc(F)ccc1S(=O)(=O)Nc1ncnc2scc(-c3ccc(F)cc3)c12`, the inhibition is -13.5% (inactive).

For the compound `N#Cc1c(N)n(CCOC(=O)c2ccc(Cl)cc2)c2nc3ccccc3nc12`, the inhibition is 4% (inactive). The same measure for `OCCN1CCN(C(=S)c2ccc(-c3ccccc3)cc2)CC1`: 15.5% (inactive); for `CCOC(=O)c1cc2c(=O)n3ccccc3nc2n(CC(C)C)c1=NC(=O)c1c(-c2c(F)cccc2Cl)noc1C`: -8.1% (inactive); for `COc1ccc(C2C(C#N)=C(N)Oc3cc(N)ccc32)cc1OC` (configuration not stated): -6.8% (inactive). The value for `CC(C)Cn1c(CCC(=O)O)ccc1-c1cccs1` was 17% (inactive); that for `COCC(C)OC(=O)c1c(N)n(CCCN2CCOCC2)c2nc3ccccc3nc12` (configuration not stated) was 53.2% (active); that for `Cc1cccc(-n2c(N)c(C(=O)N3CCN(C)CC3)sc2=S)c1` was 18.2% (inactive). The value for `CCCS(=O)(=O)N1CCCC(C(=O)NCc2ccco2)C1` (configuration not stated) was 2.1% (inactive). For the compound `CCC(=O)Nc1c(S(=O)(=O)c2ccccc2)c2nc3ccccc3nc2n1Cc1ccccc1`, the inhibition was 62.4% (active).

In the case of `CC(C)(C)OC(=O)c1c(N)n(CCCN2CCCC2=O)c2nc3ccccc3nc12`, the inhibition was 34.4% (inactive). With `CCOc1cccc(/C=N/N2C(=O)CSC2=S)c1O`, the inhibition was 77.6% (active).
